From the supplement of paper PMC10338343
± gives the standard deviation.

The sequences below were run on EfPiwi piRISC loaded with L1MC piRNA (26 nt) (assay: pre-steady-state target cleavage rate (min^-1); auxiliary factor: 500 nM Ephydatia muelleri Gtsf1; guide: L1MC piRNA 5'p-UAACUAAAUACUAUGCAAGCUGUAGG; MIWI and MILI are mouse PIWI proteins and EfPiwi is from a freshwater sponge; tags in brackets are library labels; higher = faster piRNA-guided slicing of the target).
In short: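 Cleave-'n-Seq reactions paired 0.1 nM transcribed, DNA-blocked target RNA library with 1 nM active affinity-purified piRISC holding one synthetic guide, plus or minus 500 nM GTSF1 partner protein, in HEPES–potassium acetate buffer at 33 °C for 0–8 or 0–960 min. After sequencing of uncleaved targets and normalisation to depth and weakly complementary targets, the pre-steady-state cleavage rate was taken from a burst-and-steady-state fit. Three trials were pooled, and k3 was capped at 0.0001 min^-1.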

Sequence	pre-steady-state target cleavage rate
UCCUCCUACAGCUUGCUUAGUAAUUAGUUA	0.0113 ± 0.0049
UCCUGCUACUCCUUGCAUAGUAUUUAGUAA	0.00443 ± 0.003
UCCUGGUAAAGCUUGCAUAGUAUUUAGUUA	0.00606 ± 0.002
UCCUCCUACACCUUGCAUAGUAAUUAGUUA	0.0071 ± 0.0031
UCCUGGUUCAGCUUGCAUAGUAUUUAGUUA	0.0765 ± 0.018
UCCUGCUACAGGUUGCUUAGUAUUUAGUUA	0.0276 ± 0.0074
UCCUCCUACAGCUUGCAUUGUAUUUAGUAA	0.00648 ± 0.0029
UCCUGGUACAGCUUGCAUAUUAUUUAGUUA	0.00464 ± 0.0037
UCCUCCUAUAGCUUGCAUAGUAUUUAGUUA	0.0108 ± 0.0034
UCCUGGAACAGUUGCAUAGUAUUUAGUUA	0.0543 ± 0.013
UCCUGGUACAGCUUGCAUAGUAUUUAGUCUA	0.00521 ± 0.0031
UCCUGCUACAGCAUGCAUAGUUUUUAGUUA	0.00363 ± 0.0018
UCCUGGUACAGCUAGCAUAGUAUUUAGUUA	0.0085 ± 0.0027
UCCUGCUAGUGCUUGCAUAGUAUUUAGUUA	0.00363 ± 0.0014
UCCUGGAUGUCCUUGCAUAGUAUUUAGUAA	0.00321 ± 0.0025
UCCUGCUAGAGCUUGCAUAGUAUAUAGUUA	0.00471 ± 0.0017
UCCUGGAUGUCGAUGCAUAGUAUUUAAGUUA	0.00522 ± 0.0045
UCCUCCUACAGCUUGCAUAGUAUUUAUUUA	0.143 ± 0.053
UCCUGCUACAGCUUGCAUACUAUUUAGUUA	0.00755 ± 0.0026
UCCUCCUACAGGUUGCAUAGUAUUUAGUAA	0.00547 ± 0.0022

Sequence	pre-steady-state target cleavage rate
UCCUGGUACAGCUUGUCAUAGUAUUUAGUUA	0.00651 ± 0.0024
UCCUCCUACUGCUUGCUUAGUAUUUAGUUA	0.0504 ± 0.015
UCCUGGUACAAGCUUGCAUAGUAUUUAGUUA	0.0481 ± 0.014
UCCUGGAACAGCUUGCAUAGUAUUUGAGUUA	0.00552 ± 0.0019
UCCUGGAUGAGCUUGCAUAGUAUUUAAGUUA	0.0082 ± 0.0031
UCCUGGAUGUCGGUGCAUAGUAUUUAGUUA	0.00511 ± 0.0033
UCCUCCUACAGCUUGCAUAGUAUUAAGUUA	0.00589 ± 0.0029
UCCUGCUACUGCUUGCAUAGUAUUAAGUUA	0.00584 ± 0.0021
UCCUGGAACUGGUUGCAUAGUAUUUAGUUA	0.02 ± 0.0073
UCCUGCCUACAGCUUGCAUAGUAUUUAGUUA	0.0909 ± 0.021
UCCUGGAUGAGCUUGCAUAGUUUUUAGUUA	0.00485 ± 0.002
UCCUGCUACAGCUUGACAUAGUAUUUAGUUA	0.00916 ± 0.0026
UCCUGGAUCAGCUUGCAUAGUAUUGUAGUUA	0.00652 ± 0.0027
UCCUGGAUCAGCUUGCAUAGUUUUUAGUUA	0.00592 ± 0.0018
UCCUGCACAGCUUGCAUAGUAUUUAGUUA	0.0745 ± 0.016
UCCUGCUACAGCUUGCAUAGUAUAUUAGUUA	0.0185 ± 0.0079
UCCUGGAACAGCUUGCAUAGUAUUUAGUGA	0.00437 ± 0.002
UCCUGGAACAGCUUGCAUGGUAUUUAGUUA	0.0141 ± 0.0045
UCCUGCUACAGCUUGCAUAAUAUUUAGUUA	0.00444 ± 0.0021
UCCUGGAACUGCUAGCAUAGUAUUUAGUUA	0.0171 ± 0.0058
